Screening data from PubChem.
Vif imaging: HIV Vif self-association inhibitors, primary screen, imaging, HEK293T, single point; inhibition, % at 7.49 µM; HEK293T cells, Vif self-association by quenched fluorescence, 24 h; 340,000 tested, 0.35% active; in the data active = inhibition above about 50%, passing the limit was not always enough
Glyco luc inh: increase of ERlucT glycosylation luciferase signal, primary screen, N-linked glycosylation inhibitor project, D54 ERlucT cells, luminescence, set 2. reporter increase, % at 12.5 µM. AID 588692, 2011. D54 ERlucT glycosylation luciferase reporter, 24 h; percent of 100 nM tunicamycin response. 360,000 tested, 0.23% active;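 active = mean luciferase reporter signal, scaled so untreated is 0 and the glycosylation-blocking control 100, at or above a set limit in every replicate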;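 also: luciferase carries N-glycosylation sites so blocking glycosylation raises the light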
NSD2 inh: NSD2 histone methyltransferase inhibitors, primary screen, biochemical, AlphaScreen, single concentration, set 2; NSD2 peptide methylation, 120 min; inhibition, % at 12.5 µM; 310,000 tested, 0.54% active; Histone-lysine N-methyltransferase NSD2 (Homo sapiens), O96028; AID 743445, 2014; in the data active = inhibition above about 50%
CaV13 ICDI inh: Disruptors of the CACNA1D IQ motif to Ca2+-dependent inactivation inhibitor domain association, primary screening, Förster resonance energy transfer in intact living … | HEK cells, CFP/YFP FRET ICDI-IQ, plate reader, 10 min; percent FRET-ratio fall versus neutral wells | inhibition, % at 12.3 µM | 340,000 tested, 0.098% active;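 active = mean replicate inhibition of at least 30% and at least 1% of replicates passing that level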
DSG3 Ab inh: inhibitors of pemphigus antibody binding to DSG3, primary screen, biochemical, bead-based, flow cytometry, scFv-GFP; Desmoglein-3 (Homo sapiens), P32926; DSG3-coupled beads, scFv-anti-DSG3-GFP binding; active compounds read low; binding (percent of control), % at 10 µM; 310,000 tested, 0.48% active;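 active = binding more than 3 SD below its plate's average and above zero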;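 also: hits lower antibody fragment binding to DSG3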
ATG4B inhibitor: ATG4B protease inhibitors, primary screen, biochemical, fluorescence, uHTS; Cysteine protease ATG4B (Homo sapiens), Q9Y4P1; 340,000 tested, 0.51% active; ATG4B cleavage of LC3-PLA2, NBD-HPC fluorescence, 1 h; inhibition, % at 8.33 µM; AID 504462, 2011; in the data active = inhibition above about 40%
Target sequence (Q9Y4P1 whole entry, looked up): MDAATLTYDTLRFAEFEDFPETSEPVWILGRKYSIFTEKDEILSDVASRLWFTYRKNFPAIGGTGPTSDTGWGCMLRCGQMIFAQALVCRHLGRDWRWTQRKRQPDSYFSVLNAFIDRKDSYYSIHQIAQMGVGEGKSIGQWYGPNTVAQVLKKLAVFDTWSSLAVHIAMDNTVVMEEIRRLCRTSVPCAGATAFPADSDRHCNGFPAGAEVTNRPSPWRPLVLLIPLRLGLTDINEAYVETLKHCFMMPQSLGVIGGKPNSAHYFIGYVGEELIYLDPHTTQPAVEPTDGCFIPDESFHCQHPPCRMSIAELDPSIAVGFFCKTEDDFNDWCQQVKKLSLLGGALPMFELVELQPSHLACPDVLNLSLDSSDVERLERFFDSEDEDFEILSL
Alpha artifact: AlphaScreen signal interference with preloaded methylated product, dose response, artefact control for NSD2 inhibitor project, biochemical, cherry-picked samples | AlphaScreen artifact counterscreen, preloaded methylated H4 peptide | AID 1053174, 2014 | AC35, µM (doses to about 10 µM) | shares compounds with NSD2 inh | 1,500 tested, 9.4% active; call rule not given here
Large screens that a line does not name were inactive (follow-up assays come after a bar, where shown). Shown are actives, neighbours in structure and some others; about 1.9% of the full set was active somewhere.

Oc1ccccc1/C=N/Nc1cc(N2CCCC2)nc(N2CCCC2)n1	NSD2 inh 53.6 | Alpha artifact inactive
c1cc(CNCCCN2CCOCC2)ccn1	none (no result: NSD2 inh)
CC12CC3CC(C)(C1)CC(C(O)CN1CCOCC1)(C3)C2 (stereo not drawn)	none
CCN1CCN(c2cc(C)c3cc(NC(=S)N4CCN(c5ccccc5)CC4)ccc3n2)CC1	none
CN(C)c1ccc(N=c2sc3ccccc3n2C)cc1	NSD2 inh 57.1 | Alpha artifact 8.9µM
COc1ccc(CNC(=O)CCCn2nc(C)c([N+](=O)[O-])c2C)cc1OC	NSD2 inh 86 | Alpha artifact inactive
CCOC(=O)C1CCN(S(=O)(=O)c2cccc(-c3cn4cccnc4n3)c2)CC1	none (no result: CaV13 ICDI inh)
CN(c1ccccc1)S(=O)(=O)c1ccc(Cl)c(C(=O)OCC(=O)c2c(N)n(C)c(=O)n(C)c2=O)c1	none
O=C(O)C1CCN(c2nc(-c3ccccc3)nc3c2oc2ccccc23)CC1	none (no result: CaV13 ICDI inh)
COC(=O)c1ccc(COc2ccccc2/C=C(\C#N)C(=O)Nc2ccccc2C)cc1	none
CC(C)N(Cc1ccccc1)C(=O)C1CCCN(c2ncnc3c2nc2n3CCCCC2)C1 (stereo not drawn)	NSD2 inh 53.9 | Alpha artifact inactive
CCCc1nc2sc3ccccc3c(=O)c2c(=O)n1Cc1ccccc1	NSD2 inh 61 | Alpha artifact inactive
CCS(=O)(=O)c1ccc(N=Nc2ccc(O)c3ncccc23)c(OC)c1	none
O=C1CCCC2=C1C(c1ccc(O)c(O)c1)c1c(ccc3ncccc13)N2 (stereo not drawn)	NSD2 inh 77 | Alpha artifact inactive
COc1ccc(OC)c(C(=O)Nc2c(O)ccc3ccccc23)c1	NSD2 inh 52.3 | Alpha artifact inactive
COCc1[nH][nH]c(=O)c1C=NCC(=O)OC	NSD2 inh 51 | Alpha artifact inactive
CNc1ccc2ncc(-c3ccccc3C(C)=O)n2n1	none (no result: DSG3 Ab inh, ATG4B inhibitor)
CCC(=O)Nc1nnc(S(=O)(=O)N2CCc3ccccc32)s1	none (no result: NSD2 inh)
Cc1ccc(S(=O)(=O)N2CCCOC2CNC(=O)C(=O)NCc2cccnc2)cc1 (stereo not drawn)	none
COc1ccc(/C=C/C(=O)OCC(=O)NCC2CCCO2)cc1 (stereo not drawn)	NSD2 inh 54 | Alpha artifact inactive
Cc1ccc(NC(=O)CCC(=O)OCC(F)(F)C(F)F)cc1	NSD2 inh 121 | Alpha artifact inactive
COc1ccc(CCNC(=O)/C=C\c2ccccc2)cc1OC	none
CSc1nsc(SCC(=O)Nc2cccc(NC(C)=O)c2)n1	NSD2 inh 62.5 (no result: DSG3 Ab inh) | Alpha artifact inactive
CC(=O)Nc1nc2nc(-c3ccccc3)cc(-c3ccccc3)n2n1	none (no result: Vif imaging, CaV13 ICDI inh, DSG3 Ab inh)
CCN(CC)CCCN(Cc1cc2cc3c(cc2[nH]c1=O)OCCO3)C(=O)Nc1ccccc1	NSD2 inh 93 (no result: CaV13 ICDI inh) | Alpha artifact inactive
COC(=O)c1cccc(-c2ccc(C(c3c(C)[nH][nH]c3=O)c3c(C)[nH][nH]c3=O)o2)c1	Glyco luc inh inconclusive, NSD2 inh 107 | Alpha artifact inactive
Cc1ccccc1N1CC(C(=O)Nc2ccc(S(=O)(=O)N3CCOCC3)cc2)CC1=O (stereo not drawn)	NSD2 inh 85 | Alpha artifact inactive
O=C(O)CSc1cc(NS(=O)(=O)c2ccc(Br)cc2)c2ccccc2c1O	NSD2 inh 107.5 | Alpha artifact inactive
CC(C)=NOCC(=O)Nn1c(COc2c(C)cccc2C)nc2ccccc2c1=O	NSD2 inh 56.5 (no result: DSG3 Ab inh) | Alpha artifact inactive
CCN(C(=O)CSc1nnc(-c2ccccc2)o1)c1c(N)n(Cc2ccccc2)c(=O)[nH]c1=O	none
CCCN1C(=O)c2ccccc2NC1c1ccc(OC)cc1O (stereo not drawn)	none (no result: CaV13 ICDI inh)
